Compound activity (PubChem)
p53 reactivation: qHTS assay for re-activators of p53 using a Luc reporter. H1299 p53-A138V BP100-luciferase reporter, luminescence, 24 h. Potency, µM (highest dose often 92.2 µM), most hits filed as activators. 320,000 compounds, 0.063% hits. AID 504706, 2011; also: nearly all actives have a fitted effect of over 45% in size
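H1299 (p53-null), stable ts p53-A138V + BP100-Luc; 1000 cells/well, Opti-MEM/10% FBS; cpd 4 pt, 1:5; 24 h, 37 deg C, 5% CO2; detection reagent 10 min RT; luminescence.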
IL-2 act: qHTS of IL-2 Activators; activation, % (series mostly up to about 46 µM); 360,000 compounds, 0.065% hits; IL-2 activation reporter assay, cell-based qHTS; stimulated with anti-CD3/CD4/CD28 beads; in transgenic mouse T cells; AID 652025, 2013; in the data active = activation above about 50%; inconclusive = mostly about 30% to 49%
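First, unstimulated transgenic mouse T cells were exposed to compound for 60 min. Next, anti-CD3/anti-CD4-coated beads with anti-CD28 were added. Finally, after 18 h at 37 degrees C, EGFP and DsRed were imaged.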
Mito fusion act: qHTS Assay for Small Molecule Inhibitors of Mitochondrial Division or Activators of Mitochondrial Fusion. S. cerevisiae fusion-defective mutant growth rescue, CellTiterGlo 48 h. AID 485298, 2010. 320,000 compounds, 0.23% hits. Potency, µM (highest dose often 46.1 µM), usual class: activators; also: nearly all actives have a fitted effect of over 45% in size
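Compounds are tested for their ability to restore growth of mitochondrial fusion-defective yeast strains at non-permissive 37C in YPEG medium over 48 hours. Viability is quantified by luciferase luminescence.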
BRCA1 expr up: qHTS Assay to Identify Small Molecule Activators of BRCA1 Expression | Potency, µM (titrated, usually from 46.1 µM), most hits filed as activators | MCF7-BRCA1-FFLuc reporter, luminescence, 48 h; response scale: scaled: vehicle 0%, 10 µM genistein 100% | 380,000 compounds, 1.1% hits; also: nearly all actives have a fitted effect of over 80% in size
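Luminescence from a BRCA1-driven firefly luciferase in MCF7 cells was read after 48 h compound exposure at 37 C. Data normalized against DMSO and a 10microM genistein activation control, then curve-fitted across the titration.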
TCR act: Activators of T cell receptors: qHTS campaign; primary human leukocytes, anti-CD3, IL-2 HTRF, 48 h; Potency, µM (titrated, usually from 9.22 µM), actives largely listed as activators; 330,000 tested, under 10 active; AID 504894, 2011
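IL-2 release read by HTRF sandwich (Eu cryptate donor, d2 acceptor, 665 nm emission) after 48 hr exposure of primary human leukocytes to compound together with anti-CD3 beads in the absence of co-stimulatory signals.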
Numbers stand for hits; 0 = inactive; ? = inconclusive; - = no result given; [ ] = another dose, or the depositor's remark. This is a sample that favours compounds with a hit; in the whole collection about 1.3% have one here. Unless noted, calls follow the shape of the dose curve; as a rule, active = well fitted curve in the direction sought with a large enough effect; inconclusive = small, poorly fitted or top-dose-only effect, or another doubt; inactive = no such curve, though single readings can be large; an effect the other way counts as inactive or inconclusive.

SMILES | p53 reactivation | IL-2 act | Mito fusion act | BRCA1 expr up | TCR act
Cc1cccc(COc2ncnc3nc[nH]c23)c1 | 0 | 0 | 0 | 10µM | 0
O=C(C1COc2ccccc2O1)N1CCN(Cc2ccc(Br)cc2F)CC1 (stereo not given) | 0 | 0 | 11µM | 0 | 0
Cc1cc(C)cc(N=C2NC(=O)/C(=C/c3cccs3)S2)c1 | 0 | 0 | 0 | 0 | 0
CN(C)/C=C/C(=O)c1cnc(-c2cccc(Cl)c2)s1 | 0 | 0 | 0 | ? | 0
O=c1c2ccccc2c(-c2n[nH]c(=S)o2)nn1Cc1ccccc1 | 0 | 0 | 0 | 0 | 0
CC(=O)C[n+]1cccc(Br)c1 | - | - | - | 0 | -
CCOc1cc(Br)c(/C=C2/C(=O)N(C)C(=S)N2CC(=O)OC)cc1OC | 0 | 100 | 0 | 0 | 0
CCC(C)(C)NC(=O)CCCSc1nc2ccccc2s1 | 0 | 0 | 0 | 3.5µM | 0
COc1cccc(NC(=O)c2ccccc2OCC(=O)Nc2ccc(Br)cc2)c1 | - | - | - | 0 | -
CNc1c(Br)cc(/C=C2\C=C(C(O)c3cc(Br)c(NC)c(Br)c3)c3ccccc32)cc1Br (stereo not given) | - | - | - | 0 | -
CCOC(=O)c1cc(-c2ccc(OC)cc2)n[nH]1 | ? | 0 | 0 | 11µM | 0
CCN1CCN(Cc2ccc(NC(=O)Nc3ccccc3Cl)cc2)CC1 | 20µM | 0 | 0 | ? | 0
CC1CCCN(c2ccc(C(=O)Nc3ccc4c(c3)OCO4)cc2[N+](=O)[O-])C1 (stereo not given) | 0 | 0 | 18µM | 0 | 0
CC(C)CCNC(=O)C(=O)Nc1ccccc1 | 0 | 0 | 0 | 8.9µM | 0
N#CCC(=O)N/N=C/c1ccc(OCc2ccccc2)cc1 | 0 | 0 | 0 | 7.94µM | 0
CCOC(=O)c1c(C)[nH]c(N=Nc2ccc(OC)cc2)c1C | 0 | 0 | 0 | 6.31µM | 0
CCOC(=O)c1cccc(C2=CC(=O)C[C@H](c3ccc(OC)cc3)C2)c1 | 13µM | 0 | 0 | 11µM | 0
COCCN1CCN(C(=O)c2ccc3oc(CCCc4ccccc4)nc3c2)CC1 | 0 | 0 | 0 | 13µM | 0
CCN(CC)/[N+]([O-])=N/OCOC(=O)C(C)c1ccc(CC(C)C)cc1 (stereo not given) | - | - | - | 0 | -
CNc1cccc(-c2cccc(O)c2)n1 | - | 0 | - | 10µM | -
O=C(O)c1ccc(C(=O)Nc2cccc3cccnc23)cc1 | - | - | - | 0 | -
CC(C)C(=O)Nc1cccc(-c2cnc3ccccc3n2)c1 | 0 | 0 | 0 | 11µM | 0
N#Cc1c(NC(=O)C2CC2)sc2c1CCCCC2 | 0 | 0 | 15.8µM | 0 | 0
Clc1cccc(CNc2ccn3nc(-c4cccs4)cc3n2)c1 | - | 0 | - | 8.91µM | -
Cc1ccc(S(=O)(=O)N2CCN(c3nc(-c4ccc(C)s4)nc4ccccc34)CC2)cc1 | - | - | - | 0 | -
SMILES | p53 reactivation | IL-2 act | Mito fusion act | BRCA1 expr up | TCR act
NC(=S)N/N=C/c1ccc(/C=N/NC(N)=S)cc1 | 0 | 0 | 0 | 0 | 0
Cc1ccc2nc(NC(=O)COC(=O)CSc3nc(C)cc(C)n3)sc2c1 | ? | 0 | 0 | 10µM | -
CNc1nc(-c2ccc3c(c2)CCN3C(=O)c2ccccc2C)cs1 | 0 | 0 | 0 | 2µM | 0
CO[C@H]1/C=C\O[C@@]2(C)Oc3c(C)c(O)c4c(O)c(c(C=NN5CCN(C6CCCC6)CC5)c(O)c4c3C2=O)NC(=O)C(C)=CC=C[C@H](C)[C@H](O)[C@@H](C)[C@@H](O)[C@@H](C)[C@H](OC(C)=O)[C@H]1C | - | - | - | 0 | -
O=C(NCc1ccc(F)cc1)c1cccs1 | - | 0 | 0 | 0 | 0
O=C(Nc1ccc2c(c1)OCCO2)N1CCN(c2ccccc2)CC1 | 0 | 0 | 0 | 0[1.84 µM] | 0
COc1ccc(NC(=O)C23CCC(C)(C(=O)O2)C3(C)C)cc1 (stereo not given) | 0 | 0 | 0 | 0 | 0
COC(=O)c1ccc2nc(NC(=O)COC(=O)CSc3nc(C)cc(C)n3)sc2c1 | ? | 0 | 0 | 0 | 0
Cc1ccc(NC(CC(=O)c2ccccc2)C(=O)O)cc1Cl (stereo not given) | ? | 0 | 0 | 0 | 0
COc1cc(CNCc2ccccn2)ccc1OCc1ccc(Cl)c(Cl)c1 | 0 | 0 | 0 | 20µM | 0
Cc1ccc2nc(NC(=O)COC(=O)c3ccncc3)sc2c1 | 0 | 0 | 0 | 8.9µM | 0
CCOc1ccc(CNc2ccc3c(c2)nc(C)n3C)cc1 | 0 | 0 | 0 | 11.2µM | 0
COc1ccc(-c2nnc(-c3cccnc3)o2)cc1 | ? | 0 | 0 | ? | -
CCOc1ccc(-c2cc(CCCC(=O)NCCc3ccc(SC)cc3)no2)cc1 | - | - | - | 0 | -
Cc1nc(NCC(=O)c2c[nH]c3ccccc23)sc1C | - | - | - | 0 | -
CCOc1cc(-c2nc(-c3ccccc3)c(-c3cc([N+](=O)[O-])ccc3C)[nH]2)ccc1O | - | 0 | 14µM | 0 | 0
CO[C@H]1C[C@@H]2CC[C@@H](C)[C@@](O)(O2)C(=O)C(=O)N2CCCC[C@H]2C(=O)O[C@H]([C@H](C)C[C@@H]2CC[C@@H](O)[C@H](OC)C2)CC(=O)[C@H](C)/C=C(\C)[C@@H](O)[C@@H](OC)C(=O)[C@H](C)C[C@H](C)/C=C/C=C/C=C/1C | - | - | - | 0 | -
O=C1CN(CCN2CC(=O)NC(=O)C2)CC(=O)N1 | - | - | - | 0 | -
Cc1ccc(NC(=O)c2c(C)oc3ncn(CC(C)C)c(=O)c23)nc1 | - | - | - | 0 | -
O=C(N/N=C1\CCCCc2ccccc21)c1ccccn1 | 0 | 0 | 0 | 13µM | 0
COc1ccc2c(c1OC)C(=O)OC2c1ccc(O)cc1 (stereo not given) | - | - | - | 0 | -
Cc1cc(Oc2ccc(Cl)cc2Cl)nc(C#N)n1 | - | - | - | 0 | -
Nc1ccc(/C=C/c2ccnc3ccccc23)cc1 | - | - | - | 0 | -
COc1ccc2nc(N3CCCCC3)c(C#N)cc2c1 | ? | 0 | 0 | 11µM | 0
CCOC(=O)c1c(-c2ccc(OC)cc2)csc1NC(=O)CCN1CCOCC1 | 0 | 0 | ? | 0 | 0
